In the library only some 9.5% were active in any assay of this set; here they are far more common.
Pf growth 48h: P. falciparum growth inhibition at 48 hours (one generation); P. falciparum luciferase growth in erythrocytes, 48 h; Potency, µM (highest dose often 28.7 µM), usual class: inhibitors; actives 5.9% (n = 310,000); AID 504832; active = well fitted inhibition curve with a large enough effect; inconclusive = small, poorly fitted or top-dose-only effect, or another doubt; inactive = no such curve, though single readings can be large or run the other way
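Compounds are pin-transferred into medium, infected erythrocytes (2% hematocrit, 0.1% parasitemia final) are added, and plates sit one parasite generation at 37 C in 5% CO2. Detection reagent is then added and luminescence measured.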
SARS PLpro yeast: inhibitors of SARS-CoV papain-like protease in yeast; Potency, µM (series often up to 32.9 µM), hits mostly activators; S. cerevisiae expressing SARS-CoV PLpro, growth rescue; actives 0.19% (n = 330,000); also: nearly all actives have a fitted effect of over 55% in size
NS1 function inh: blocks influenza NS1 protein function | Potency, µM (series often up to 46.1 µM) | actives 0.4% (n = 270,000) | AID 2326; also: actives are rising curves; nearly all actives have a fitted effect of over 50% in size
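In this qHTS, NS1 from influenza A is expressed in budding yeast, where it slows growth. Cells are switched from glucose to 2% galactose medium (pH 6.0, -URA), treated with compound, and growth recovery is read at OD600.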
Pf growth 96h: P. falciparum growth inhibition at 96 hours | actives 6.9% (n = 320,000) | AID 504834 | P. falciparum luciferase reporter growth, 96 h | Potency, µM (highest dose often 28.7 µM), usual class: inhibitors; active = well fitted inhibition curve with a large enough effect; inconclusive = small, poorly fitted or top-dose-only effect, or another doubt; inactive = no such curve, though single readings can be large or run the other way
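96 h incubation, 37 C, 5% CO2, of luciferase-reporter P. falciparum-infected RBCs (2% hematocrit, 0.05% parasitemia final) with test compounds; endpoint luminescence.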
RE007 growth inh: less growth of the S. pombe RE007 Vpr strain; Potency, µM (titrated, usually from 92.2 µM), most hits filed as inhibitors; AID 651644; S. pombe RE007 Vpr strain, BacTiter-Glo ATP luminescence, 24 h; actives 0.21% (n = 360,000); active = well fitted falling curve with a large enough effect; inconclusive = small, poorly fitted or top-dose-only effect; inactive = no such curve, though single readings can be large or run the other way; also: nearly all actives have a fitted effect of over 50% in size
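Fission yeast RE007 carrying one integrated HIV-1 vpr copy, seeded at OD 0.01 in PMG+AL medium with 23 nL pinned compound. Grown 24 h at 30 degrees; viability read by BacTiter-Glo luminescence after 5 min.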
A number is an active result; n = inactive; u = inconclusive; x = not tested or not shown; [ ] = dose if it differs, or a comment. Unless noted, calls follow the shape of the full dose curve.

SMILES | Pf growth 48h | SARS PLpro yeast | NS1 function inh | Pf growth 96h | RE007 growth inh
Cc1ccc2ccccc2c1NC(=O)Cn1nnc(-c2cccnc2)n1 | n | n | n | 0.657µM | n
CC(Sc1nncn1C)C(=O)Nc1ccc2ccccc2c1 (configuration not stated) | n | n | x | n | n
CCC(=O)c1c[nH]c(C(=O)NCCCN2CCOCC2)c1 | n | n | n | n | n
COc1ccc(O)c(C(=O)C2c3ccccc3C(=O)N2c2ccc(C)cc2)c1 (configuration not stated) | u | n | n | 1.5µM | n
CCOC(=O)N1CCN(C(=O)CSc2ccc(-c3ccccc3OC)nn2)CC1 | u | n | x | 4.7µM | n
O=C(Cc1cccc(NC(=O)C2CCCN(C(=O)C3CCCC3)C2)c1)Nc1ccc(C(=O)N2CCCCC2)cc1 (configuration not stated) | x | x | x | x | n
CCCCOc1ccc(-c2nnc(-c3ccncc3)o2)cc1 | u | n | n | n | n
COc1cccc(-c2cc3nc4c(c(N5CCC6(CC5)OCCO6)n3n2)CCC4)c1 | u | n | n | u | n
CCNc1ccc(C(=O)NN=C2CCCC2)cc1[N+](=O)[O-] | n | n | x | u | n
Cc1ccc(C(c2nnnn2CCc2ccccc2)N2CCSCC2)cc1 (configuration not stated) | u | n | n | x | n
c1ccc(C2Nc3ccccc3Oc3ccccc32)cc1 (configuration not stated) | 10µM | n | n | 5.2µM | n
Cc1nnc2sc(SCC(=O)Nc3cccc(Cl)c3)nn2c1=O | n | n | x | u | n
O=C(/C=C/c1ccc(OC(F)F)cc1)Nc1cccc(S(=O)(=O)N2CCOCC2)c1 | n | n | n | u | n
c1ccc(C[C@H]2CNCCN2CC2(c3ccccc3)CC2)cc1 | u | n | x | u | n
COC(=O)c1ccccc1COc1cccn2c(N(C)C(=O)CCC3CCCC3)c(C)nc12 | x | x | x | x | n[18.4 µM]
COc1ccc(C(=O)N/N=C/c2c[nH]c3ccccc23)cc1 | n | n | n | n | n
O=C1OC(c2ccccc2)=N/C1=C\C=C\c1ccccc1[N+](=O)[O-] | n | n | n | 0.47µM | x
Cc1c(OC(C)C(=O)NCC(O)c2ccccc2)ccc2c3c(c(=O)oc12)CCCC3 (configuration not stated) | 8.28µM | n | n | 4.15µM | n
CC1(C)CO[C@@H](CC(=O)O)CN1 | n | x | x | n | x
Cc1cc(C)cc(NCc2cc(=O)oc3cc(-c4ccccc4)c(O)cc23)c1 | 4.7µM | n | n | 2.3µM | x
O=C(CN1CCN(c2ccc(F)cc2)CC1)Nc1nccs1 | n[0.00184 µM] | n | n | n | n
CCOP(=O)(OCC)c1ccc2c(c1)C(=O)c1ccccc1CC2 | n | n | x | 4.15µM | x
NC(=O)C1CCN(c2cc(Cl)ccc2[N+](=O)[O-])CC1 | n | n | n | n | n
Clc1ccc2c(N3CCCC3)ccnc2c1 | 3.7µM | n | n | x | n
Cc1ccccc1NC(=O)CCCN1C(=O)C2CC=CCC2C1=O (configuration not stated) | n | u | n | n | n
SMILES | Pf growth 48h | SARS PLpro yeast | NS1 function inh | Pf growth 96h | RE007 growth inh
CN1CCN(Cc2nc3ccccc3c(=O)n2Cc2nc(-c3ccccc3F)cs2)CC1 | u | n | n | u | x
C[C@@H](O)[C@@H]1C(=O)N2C(C(=O)O)=C([C@H]3CCCO3)S[C@H]12 | n | x | x | n | x
Cc1cc(N2CC(C)OC(C)C2)n2cc(-c3ccccc3)nc2n1 (configuration not stated) | u | n | x | u | n
CC1CC(C)CN(S(=O)(=O)c2ccc3oc(=O)ccc3c2)C1 (configuration not stated) | n | n | n | n | n
Cc1ccc(S(=O)(=O)NC(=O)C2(C)CCN2C(=O)c2ccc(C(F)(F)F)nc2C)cc1 (configuration not stated) | x | x | x | x | n[18.4 µM]
O=C(COc1ccc(-c2ccccc2)cc1)NNC(=O)Nc1ccc(F)cc1F | n | n | n | u | n
COc1cn(-c2ccccc2)nc1C(=O)Nc1ccc(C)cc1Cl | n | n | n | u | n
CCCn1cc(S(=O)(=O)c2ccccc2)c(=O)c2cc(F)c(N3CCN(C)CC3)cc21 | n | n | n | n | n
ClC(Cl)c1nnc(-c2ccccc2)c(-c2c[nH]c3ccccc23)n1 | u | n | n | 9.3µM | x
CCc1cc(=O)oc2cc(OCC(=O)NCCCn3ccnc3)c(Cl)cc12 | n | n | n | n | n
CCOC(CCNC(=O)c1cn(CC(C)C)c(=O)c2c1c1ccccc1n2C)OCC | n | n | n | 0.522µM | n
CCOc1ccc(/C=N/NC(=O)c2ccccc2O)cc1CN1CC2CC(C1)c1cccc(=O)n1C2 (configuration not stated) | u | n | x | 13µM | n
Cc1sc2nc(-c3ccccn3)[nH]c(=O)c2c1-c1ccccc1 | 1.5µM | n | x | u | u
O=C(c1ccoc1)N1CCC2(CC1)Oc1ccc(Cl)cc1C(=O)C21CC(c2ccccc2)=NO1 (configuration not stated) | 15µM | n | n | u | n
CCN(CC)C(=O)CSc1nc(-c2cccs2)cc(-c2cccs2)c1C#N | 8.28µM | n | u | u | n
O=C1OC(c2ccccc2)=N/C1=C\C=C\c1ccco1 | n | n | n | n | n
CC(C)n1nc(C(=O)OCC(=O)c2c[nH]c3ccccc23)c2ccccc2c1=O | x | n | n | 6.6µM | n
Cc1ccccc1[N+](=O)[O-] | n | n | x | u | n
COC(=O)c1ccc(CCc2cc(O)c(Br)cc2O)cc1 | x | x | x | x | 11.2µM
O=C(COc1cc2oc(=O)c3c(c2cc1Cl)CCC3)NCC(O)c1ccccc1 (configuration not stated) | n | n | n | 13.1µM | n
CCOC(=O)c1c(C)n(CCN2CCN(C)CC2)c2ccc(OC)cc12 | u | n | n | 3.7µM | n
CCCCC[C@@H](C)N1C[C@@H](COCc2ccccc2)Oc2cc(N3CCC[C@@H]3CO)ccc2S1(=O)=O | x | x | x | x | n
CN(C(=O)c1c[nH]c(=O)cc1C(F)(F)F)c1ccc(Cl)cc1 | u | n | n | u | n
CCc1cc(=O)oc2cc(OCC(=O)NCCCN3CCCC3=O)c(Cl)cc12 | u | n | n | 11.7µM | n
CN1CCN(C(=O)CSc2nc(-c3cccs3)cc(-c3cccs3)c2C#N)CC1 | u | n | n | 2.08µM | n
CCOP(=O)(OCC)c1nc(Cc2ccccc2)oc1NCc1ccccc1 | 9.3µM | n | n | 10µM | n
